From PubChem BioAssay AID651871 (Sanford-Burnham Center for Chemical Genomics, 2012) come the findings set out here.

Where “and” joins values, the source holds several entries; their conditions need not be identical. Identical values can stand only once.

The subject of this test is H9c2. The test is described as follows: protection of cardiomyocytes from stress damage, SAR follow-up, cell-based, panel, H9c2 and HL-1, ATP luminescence, set 2 (AID 651871).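 Further: cells exposed to stressor for 2 h before ATP readout; reference of the scale not given here.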 Conditions: H9c2/HL-1 cardiomyocytes, 2-deoxyglucose stress, with 2-deoxyglucose; run 3, at 79 µM (top of the series).
For the compound `COc1ccc2nc(-c3cc(OC)c(OC)c(OC)c3)cc(C(=O)NCC(=O)Nc3ccc(C(C)=O)cc3)c2c1`, the activity (protection/inhibition) worked out at 75.4%. Next, `CCOC(=O)c1cccc(NC(=O)CNC(=O)c2cc(-c3cc(OC)c(OC)c(OC)c3)nc3ccccc23)c1`: 92.4%.

In the case of `COc1ccc2c(c1OC)C(=O)N1c3ccccc3C(=O)N(Cc3cccc(Cl)c3Cl)C21` (stereo not drawn), the activity (protection/inhibition) is 71.2% and 81.8% and -10.3%.
